Drawing on the antibiotic and cytotoxicity screens of Wong et al. (2023), this text covers growth inhibition call for 19 compounds.

In all, about 39,000 compounds went through this assay and about 500 (1.3%) were called active. Shown is part of a subset that was picked to be rich in actives.

The subject of this assay is S. aureus RN4220. Put plainly: growth inhibition call (relative growth <= 0.2). The note with it: 50 µM.
Regarding `Cc1noc(C)c1NC(=O)Nc1cccc2c1O[C@H](CN(C)S(=O)(=O)c1cn(C)cn1)[C@H](C)CN([C@@H](C)CO)C2=O`, the growth inhibition call was “inactive”. For the compound `COc1ccc(CN(C)C[C@@H]2Oc3c(NC(=O)c4ccc(-c5nccs5)cc4)cccc3C(=O)N([C@@H](C)CO)C[C@H]2C)cc1`, the growth inhibition call was “inactive”.

On to `CCc1nc2ccc(C(=O)N3CCN(S(=O)(=O)CC)CC3)cn2c1N(C)Cc1ccc(Cl)cc1`, for which the growth inhibition call was “inactive”. The value for `COc1cccc(NC(=O)C[C@@H]2CC[C@@H]3[C@H](COc4ccc(NC(=O)C5CCOCC5)cc4C(=O)N3C)O2)c1` was “inactive”.

On to `CO[C@H](CN(C)C(=O)C1CCOCC1)[C@H](C)CN(C(=O)Nc1ccc(C(F)(F)F)cc1)[C@@H](C)CO`, for which the growth inhibition call is “active”.

`C=CCNC1=C2C[C@H](C)C[C@H](OC)[C@@H](O)[C@H](C)/C=C(\C)[C@H](OC(N)=O)[C@H](OC)/C=C/C=C(\C)C(=O)NC(=CC1=O)C2=O`: the growth inhibition call was “inactive”. The value for `Nc1ccn([C@@H]2O[C@H](CO)[C@@H](O)C2(F)F)c(=O)n1` was “inactive”. On to `C[C@@H]1CN([C@@H](C)CO)C(=O)c2cc(NS(=O)(=O)c3ccccc3)ccc2O[C@@H](C)CCCCO[C@H]1CN(C)S(=O)(=O)c1cn(C)cn1`, for which the growth inhibition call was “inactive”. Take `O=C(C[C@@H]1CC[C@H]2[C@@H](COC[C@@H](O)CN2C(=O)Nc2ccc(Cl)c(Cl)c2)O1)NCc1ccncc1`: the growth inhibition call was “active”.

Regarding `O=C(C[C@@H]1C[C@H]2c3cc(NS(=O)(=O)c4ccc(F)cc4)ccc3O[C@H]2[C@@H](CO)O1)NCc1ccc(Oc2ccccc2)cc1`, the growth inhibition call is “inactive”. The value for `COc1ccc(NC(=O)N2CCCCN3[C@H](CN(C)C(C)=O)[C@H](c4ccc(C#Cc5ccccc5)cc4)[C@@H]3C2)cc1` was “inactive”. With `Cc1ccc(C(=O)N(CCCN)[C@@H](c2nc3cc(Cl)ccc3c(=O)n2Cc2ccccc2)C(C)C)cc1` the entry was “active”; with `O=C(C[C@H]1CC[C@H]2[C@@H](COC[C@H](O)CN2C(=O)Nc2cccc(F)c2)O1)NCCCN1CCOCC1`, “inactive”; with `CC(O)C1C(=O)N2C(C(=O)O)=C(SC3CNC(C(=O)N(C)C)C3)C(C)C12` (centres undefined), “active”. On to `CCC1OC(=O)C(C)C(OC2CC(C)(OC)C(O)C(C)O2)C(C)C(OC2OC(C)CC(N(C)C)C2O)C(C)(O)CC(C)CN(C)C(C)C(O)C1(C)O` (centres undefined), for which the growth inhibition call is “active”.

For the compound `CCS(=O)(=O)Nc1ccc2c(c1)C(=O)N(C)[C@H]1CC[C@@H](CC(=O)N3CCN(C)CC3)O[C@@H]1CO2`, the growth inhibition call is “inactive”. The value for `CC(/C=C/C(=O)NO)=C\c1ccccc1OCc1cn(-c2cccc(N(S(=O)(=O)c3ccc(C)cc3)S(=O)(=O)c3ccc(C)cc3)c2)nn1` was “inactive”; that for `COc1ccc(S(=O)(=O)N(C)C[C@@H]2Oc3ccc(NC(=O)Nc4cccc5ccccc45)cc3C(=O)N([C@@H](C)CO)C[C@@H]2C)cc1` was “inactive”. The value for `CC(C)[N+]1(C)C2CCC1CC(OC(=O)C(CO)c1ccccc1)C2.[Br-]` (centres undefined) was “inactive”.
